# This is a sample that favours compounds with a hit; in the whole collection about 3.5% have one here.
# FBW7 activator = activators of human E3 ligase FBW7; normalized activity (activation), % at 26.1 µM; AlphaScreen FBW7–phospho-cyclin E peptide binding, activator screen; 650,000 tested, 0.13% active; Q969H0; in the data active means normalized activity above about 1.9%;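 further: purified mutant Fbw7 with reduced substrate affinity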
# GPR151 ag = activates the human receptor GPR151; 650,000 tested, 1% active; activation, % at 11.2 µM; PathHunter beta-arrestin GPR151 cells, luminescence; in the data active means activation above about 4.9%;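 further: 0% = median of compound wells and 100% = cells with positive control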
# MITF primary = blocks human microphthalmia-associated transcription factor; O75030; AlphaScreen MITF homodimerization, bead proximity signal; inhibition, % at 2.6 µM; 650,000 tested, 0.91% active; AID 1259374; in the data active means inhibition above about 50%;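 further: 0% = vehicle wells with protein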
# TEAD-YAP block = TEAD-YAP interaction inhibition; HEK-TIYL cells, TEAD-Gal4/YAP UAS-luciferase luminescence; inhibition, % at 9.12 µM; 640,000 tested, 1.4% active; in the data active means inhibition above about 32%;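 further: 0% = median of test compound wells and 100% = reference inhibitor wells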
# GPR151 confirm = confirmation of human GPR151 activators; shares compounds with GPR151 ag; GPR151 PathHunter beta-arrestin cells, luminescence, 90 min; % of EA-reagent control over plate median; activation, % at 11.2 µM; 6,700 tested, under 10 active;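 active means mean percent activation across replicates above the confirmation screen cutoff of 4.91%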
# GPR119 counter = activates human GPR119 in a GPR151 counter-screen | 6,700 tested, 0.3% active | shares compounds with GPR151 ag | GPR119 PathHunter beta-arrestin cells, luminescence, 90 min; 0 = compound-well median, 100 = enzyme-acceptor control | AID 1508611 | activation, % at 11.2 µM;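 active means mean percent activation in the counterscreen above 29.09%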;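 further: counterscreen on off-target GPR119 to flag nonselective hits from the GPR151 activator screen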
# Target sequence (Q8TDV5 whole entry, looked up): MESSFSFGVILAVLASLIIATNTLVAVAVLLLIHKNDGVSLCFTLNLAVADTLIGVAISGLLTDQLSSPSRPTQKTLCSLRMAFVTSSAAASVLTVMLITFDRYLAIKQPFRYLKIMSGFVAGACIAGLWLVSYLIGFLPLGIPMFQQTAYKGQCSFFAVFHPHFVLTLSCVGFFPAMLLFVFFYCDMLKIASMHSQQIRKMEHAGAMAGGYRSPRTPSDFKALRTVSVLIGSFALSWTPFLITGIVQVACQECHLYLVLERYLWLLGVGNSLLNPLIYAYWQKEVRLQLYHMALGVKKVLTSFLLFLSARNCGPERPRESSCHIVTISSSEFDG
# * marks the source's active call; other numbers are inactive results; x = no result given.
SMILES,FBW7 activator,GPR151 ag,MITF primary,TEAD-YAP block,GPR151 confirm,GPR119 counter
O=C(CCCCCn1c(=S)[nH]c2ccsc2c1=O)NCc1ccccc1Cl,0,0,1,-16,x,x
CCOc1ccccc1CN(CCc1ccc2c(c1)OCO2)Cc1cc(OC)c(OC)cc1OC,0,-1,14,1,x,x
Cc1sc(NC(=O)c2ccc(S(=O)(=O)N(C)c3ccccc3)cc2)nc1-c1ccccc1,0,3,0,2,x,x
Cc1ccc(C(C)C)c(OCC(=O)N/N=C/c2ccc[nH]2)c1,0,-1,-9,-1,x,x
CCN(CC)C(=O)Cn1c(=O)n(-c2ccccc2)c(=O)c2oc3ccccc3c21,0,1,-4,8,x,x
CCOc1cc(C)c(C(C)C)cc1S(=O)(=O)NC1CC(C)(C)NC(C)(C)C1,0,7.9*,-4,-4,0,2
CC(NC(N)=O)C(=O)N1CC=C(c2ccccc2)CC1 (stereo not given),0,-1,2,-2,x,x
O=C(NN1C(=O)C2C(c3ccccc3)C=CC(c3ccccc3)C2C1=O)c1ccncc1 (stereo not given),0,6.1*,-20,8,0,-5
COc1ccc(/C=C2\C(=O)NC(=O)N(c3ccc(Br)cc3)C2=O)c(OC)c1,0,7.3*,-2,-6,0,4
Cc1ccccc1-n1c(=O)c2ccccc2n(Cc2cc(=O)n3ccccc3n2)c1=O,0,-1,-9,-6,x,x
Cc1c(C(=O)N2CCCC2)sc2ncn(Cc3ccccc3F)c(=O)c12,0,5.3*,2,7,1,16
CCc1cccc(NC(=O)CCC(=O)Nc2cccc(CC)c2)c1,0,7.5*,14,-3,0,-15
Cc1ccnc(NC(=O)C2(c3cccs3)CCOCC2)c1,0,5.3*,-7,20,-1,-5
CCOc1ccc(NCC(=O)N/N=C/c2ccccc2O)cc1,0,5.4*,10,5,1,-16
CCC(C)N(C(=O)c1csnn1)C(C(=O)NCc1ccc(F)cc1)c1ccco1 (stereo not given),1,7.2*,-5,-11,1,4
COc1cccc(S(=O)(=O)N2CCC(c3nc(-c4cccs4)no3)CC2)c1,1,8.3*,17,-5,0,4
NS(=O)(=O)c1ccc(CNC(=O)c2ccc(Cl)s2)cc1,0,-1,3,4,x,x
CC1(c2ccc3c(c2)OCCO3)NC(=O)N(Cc2cc(=O)oc3cc4c(cc23)CCC4)C1=O (stereo not given),0,6.7*,4,0,0,0
Clc1ccc(SCCCCn2cncn2)cc1,0,9.2*,-4,5,0,5
FC(F)(F)c1cccc(CNc2nc(Cl)nc3c2ncn3C2CCCCC2)c1,0,1,10,1,x,x
CCN1CCn2c3c(c4cc(Br)ccc42)CCCC31 (stereo not given),0,1,5,-12,x,x
Nc1cccc(-c2cc(C(=O)O)c3cc(Br)ccc3n2)c1,0,6.7*,7,-1,-1,-12
CC(Sc1ncn(-c2ccccc2)n1)C(=O)Nc1ccccc1 (stereo not given),0,5.9*,0,-6,-2,-5
O=C(COC(=O)c1c[nH]c(=O)[nH]c1=O)Nc1ncc(Br)s1,0,0,12,-3,x,x
COc1ccc(S(=O)(=O)Nc2ccc(O)c(Br)c2)cc1,0,5.9*,1,4,1,12
SMILES,FBW7 activator,GPR151 ag,MITF primary,TEAD-YAP block,GPR151 confirm,GPR119 counter
Cc1c(=O)n(OCc2cccc(F)c2)c2ccccc2[n+]1[O-],0,1,2,1,x,x
Cc1cccc(OCCCC(=O)Nc2nccs2)c1,0,2,-5,4,x,x
COc1cccc(NC(=O)c2cc3c(=O)n4ccccc4nc3n(CC(C)C)c2=N)c1,0,5.0*,-5,-8,-1,-7
CN(Cc1ccccc1)C(=O)CCC1CCN(C(=O)c2cc[n+]([O-])cc2)CC1,0,5.6*,14,0,1,6
COc1cc(C(=O)Oc2ccc(C(C)=O)cc2)cc(OC)c1OC,0,0,-7,-1,x,x
CC(C)CCNC(=O)C(Cc1ccccc1)NS(=O)(=O)c1ccc(F)cc1 (stereo not given),0,4.9*,9,6,-1,-6
CCS(=O)(=O)N1CCC(c2[nH]ncc2-c2cc(C)no2)CC1,0,5.9*,20,-5,1,9
COCc1ccc([C@@H]2C[C@H]3CN(c4ccccc4)C(=O)[C@]34CCCN24)o1,0,5.6*,1,6,1,3
COc1cccc(NC(=O)N2CCN(S(=O)(=O)C3CC3)CC2)c1,1,-2,13,-8,x,x
COCCNc1cc(-c2ccccn2)nc(-c2ccccc2)n1,0,-1,1,17,x,x
COc1ccc(Cn2c(O)c(C=Nc3ccc(OC)cc3OC)c3ccccc3c2=O)cc1,0,7.0*,-8,4,2,-5
COc1cccc(NC(=O)c2sc3nc4cc(C)ccc4cc3c2N)c1,0,0,-3,-7,x,x
CN(C(=O)N1CCN(C(=O)N(C)c2ccccc2)CC1)c1ccccc1,0,-1,14,1,x,x
O=C1NC(c2ccccc2O)C(C(=O)c2ccccc2)C(O)(C(F)(F)F)N1 (stereo not given),0,0,4,4,x,x
Nc1cc[n+](CC(=O)c2ccccc2)cc1,0,7.1*,-13,-12,0,-6
CC1(C)C(c2ccco2)=[N+]([O-])C2(CCCCCC2=O)N1O (stereo not given),0,7.7*,-2,0,0,14
COc1cc(NC(=O)c2ccccc2OC)c(C(=O)O)cc1OC,0,6.7*,-22,2,0,2
Cc1cc2c(cc1S(=O)(=O)N(C)c1ccc(Br)cc1)OCC(=O)N2,0,10*,14,2,1,4
Cc1ccc(NC(=O)C2C3NC(=S)N(c4ccc(F)cc4)C2(C)Oc2ccc(Cl)cc23)c(C)c1 (stereo not given),0,0,7,9,x,x
Cc1ccc(-c2n[nH]c(=S)n2/N=C\c2ccc(O)c(O)c2)cc1,0,0,-66,-11,x,x
CCOc1ccc(CNC(=O)c2cc(=O)[nH]c3ccccc23)cc1,0,5.0*,4,-8,-1,-7
O=C(NCCc1ccc(O)cc1)c1cnc(-c2ccc(N3CCOCC3)nc2)s1,0,5.1*,-2,0,-1,-4
CC1=C(C(=O)OCCc2ccccc2)C(c2ccc(C)s2)NC(=O)N1 (stereo not given),0,5.1*,-7,2,0,-13
CCC(CC)NC(=O)c1ccc(C)c([N+](=O)[O-])c1,0,5.2*,1,-1,1,0
Cc1cccc(C)c1N(CC(=O)NC(C)c1ccccc1)S(C)(=O)=O (stereo not given),0,1,16,5,x,x

# Screening data as filed in PubChem.
